From PubChem BioAssay AID743261 (The Scripps Research Institute Molecular Screening Center, 2014)
The whole screen tested about 3,300 compounds, of which about 35 (1%) were called active. A selection follows. A number with no mark means an inactive call. Rule as the data show it: active = inhibition above about 11%; inactive = the rest.

target: 1-phosphatidylinositol 4,5-bisphosphate phosphodiesterase beta-3 (Homo sapiens) (UniProt Q01970); test: PLC-beta3 inhibitor confirmation, biochemical, fluorescence, purified enzyme (AID 743261); settings: purified PLC-beta3, fluorogenic substrate fluorescence; at 12.3 µM; hits give high values
Sequence (Q01970 whole entry, looked up): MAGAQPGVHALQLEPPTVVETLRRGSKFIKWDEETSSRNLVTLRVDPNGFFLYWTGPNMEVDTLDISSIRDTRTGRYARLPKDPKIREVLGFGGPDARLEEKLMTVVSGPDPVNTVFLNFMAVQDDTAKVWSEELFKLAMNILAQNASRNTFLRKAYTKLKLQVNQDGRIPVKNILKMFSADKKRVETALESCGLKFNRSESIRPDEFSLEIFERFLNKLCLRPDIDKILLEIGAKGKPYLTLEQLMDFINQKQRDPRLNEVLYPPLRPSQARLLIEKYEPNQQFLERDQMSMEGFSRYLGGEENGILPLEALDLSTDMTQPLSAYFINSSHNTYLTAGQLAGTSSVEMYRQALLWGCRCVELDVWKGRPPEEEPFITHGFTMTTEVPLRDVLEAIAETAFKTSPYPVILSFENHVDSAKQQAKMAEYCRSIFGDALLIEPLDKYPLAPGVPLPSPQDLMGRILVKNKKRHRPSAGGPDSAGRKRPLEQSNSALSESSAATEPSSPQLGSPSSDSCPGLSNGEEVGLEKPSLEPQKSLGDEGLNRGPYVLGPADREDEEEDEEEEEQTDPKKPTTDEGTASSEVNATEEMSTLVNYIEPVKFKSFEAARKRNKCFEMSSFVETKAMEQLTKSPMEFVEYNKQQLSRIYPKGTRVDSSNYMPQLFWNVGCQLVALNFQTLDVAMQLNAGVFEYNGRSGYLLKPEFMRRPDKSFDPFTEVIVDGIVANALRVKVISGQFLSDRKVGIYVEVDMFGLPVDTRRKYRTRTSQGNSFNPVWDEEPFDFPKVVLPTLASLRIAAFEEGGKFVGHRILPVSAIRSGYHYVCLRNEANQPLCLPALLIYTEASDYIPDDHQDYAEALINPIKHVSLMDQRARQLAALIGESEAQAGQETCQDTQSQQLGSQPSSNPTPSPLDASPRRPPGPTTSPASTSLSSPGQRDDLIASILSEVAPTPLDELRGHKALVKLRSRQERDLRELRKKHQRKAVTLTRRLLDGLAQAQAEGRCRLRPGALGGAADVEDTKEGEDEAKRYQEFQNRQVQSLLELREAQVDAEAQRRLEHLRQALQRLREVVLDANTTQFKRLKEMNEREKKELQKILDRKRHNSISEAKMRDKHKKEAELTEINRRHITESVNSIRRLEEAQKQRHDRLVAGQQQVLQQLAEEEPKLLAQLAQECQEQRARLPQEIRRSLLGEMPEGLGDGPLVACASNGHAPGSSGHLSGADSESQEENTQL

| Compound | inhibition |
| --- | --- |
| Nc1nnc(SCC(=O)OCc2ccc(Cl)c(Cl)c2)s1 | -2.66% |
| COc1ccc(C(CNC(=O)c2cc(S(=O)(=O)Nc3cccc(C)c3)ccc2C)N2CCCC2)cc1 (stereo not given) | -3.32% |
| COc1ccc(S(=O)(=O)N2CCC(C(=O)OCC(=O)c3ccccc3)CC2)cc1[N+](=O)[O-] | 0.58% |
| S=c1[nH]nc(-c2cccnc2)n1/N=C/C(Cl)=C\c1ccccc1 | -5.69% |
| O=C(NCCCN1CCCCC1)C1CC(=O)N(CCc2ccccc2)C1 (stereo not given) | 1.91% |
| CCn1c(SCC(C)=O)nc2sc3c(c2c1=O)CCCC3 | -2% |
| CCC1CCCCN1C(=O)CSc1nc(C)cc(C)n1 (stereo not given) | -1.69% |
| O=C(NCc1ccc(F)cc1F)[C@@H]1CCCN1C(=O)[C@@H]1CCCN1C(=O)c1cccc(Cl)c1 | -0.65% |
| COc1ccccc1CCNC(=O)CN1C(=O)NC2(CCCC2)C1=O | 7.54% |
| CCCCNc1ccc(C(=O)Nc2cccc(C)n2)cc1[N+](=O)[O-] | -2.68% |
| Cc1cccc(NC(=O)c2ccc3c(=O)n(CC4CCCO4)c(=S)[nH]c3c2)c1 (stereo not given) | 1.92% |
| CC(C)CCSc1ncnc2c1oc1nc3c(cc12)COC(C)(C)C3 | -2.11% |
| CC(=O)C12CC(C)=C(C)CC1CC1C3CCC4=CC(=O)CCC4(C)C3CCC12C (stereo not given) | -2.56% |
| CCOC(=O)C1CCN(C(=O)c2ccccc2N(C)S(=O)(=O)c2ccccc2)CC1 | 1.21% |
| COc1cc(OC)nc(S(C)(=O)=O)n1 | -3.28% |
| O=C(CSc1nnc(-c2ccncc2)n1C1CCCCC1)Nc1ccccc1 | -1.28% |
| Cc1cc(C)c(NC(=O)CN2CCOCCOCCOCCOCC2)c(C)c1 | 0.38% |
| CCc1c(C)n([O-])c2c([n+]1=O)CCCCC2 | -2.11% |
| O=C(CSc1ccccc1)Nc1cccc(S(=O)(=O)N2CCOCC2)c1 | 4.18% |
| Cc1ccc(-n2ncc3c2CC(C)(C)CC3NC(=O)CCc2cnn(C)c2)cc1 (stereo not given) | 0.66% |
| CC1(C)CC(=O)C=C(NC2CC(C)(C)NC(C)(C)C2)C1 | 0.58% |
| FC(F)(F)c1cnc(Oc2ccccc2-c2nnc(-c3ccc(Cl)cc3)o2)c(Cl)c1 | -7.7% |
| O=C(C(c1ccccc1)c1ccccc1)N1CCN(CC(O)COc2ccccc2)CC1 (stereo not given) | 3.79% |

| Compound | inhibition |
| --- | --- |
| O=C(/C=C/c1c(F)cccc1Cl)Nc1nn[nH]n1 | -1.92% |
| N#C[C@]1(S(=O)(=O)c2ccccc2)C[C@@H]2ON=C(c3cccc(Br)c3)[C@@H]2C1 | 0.44% |
| COc1ccc(CCNC(=O)COC(=O)Cc2ccccc2F)cc1 | -2.27% |
| Cc1ccccc1C(=O)Nc1ccccc1Sc1ccccc1 | -4.34% |
| Cc1ccc(/C=N/NC(=O)CSc2nc3ccccc3o2)cc1 | -1.23% |
| O=C(Nc1ccc(Br)cc1)C1CCC(=O)N1Cc1ccccc1Cl (stereo not given) | -0.11% |
| C[C@H](C(=O)N(C)c1ccccc1)[C@@H](O)c1ccc2ccccc2c1 | -3.71% |
| CC(C)n1c(CN2CCN(Cc3ccccc3)CC2)nc2ccccc21 | -2% |
| C/C(CC(C)C)=N\Oc1nc(C)cc(C)n1 | -3.23% |
| Cc1cc(NC(=O)c2ccc(F)cc2)ccc1NC(=O)c1ccco1 | 8.74% |
| OC(CNCC1CCCO1)Cn1c2ccc(Br)cc2c2cc(Br)ccc21 (stereo not given) | -1.89% |
| CCOc1cccc(-c2nnc3sc(COc4ccc(OC)cc4)nn23)c1 | -3.2% |
| CCC1S/C(=N/N=C/c2ccco2)NC1=O (stereo not given) | 3.39% |
| CN(C)/C=C(/C(=O)c1ccc(Cl)cc1)S(=O)(=O)c1ccccc1 | -1.45% |
| O=c1c2ccccc2c(-c2ccccc2)nn1Cc1ccccc1 | -6.9% |
| CC1(C)CC(=O)C=C(NCCN2CCNCC2)C1 | -4.21% |
| O=C1c2ccccc2S(=O)(=O)N1CC(O)Cn1c2ccccc2c2ccccc21 (stereo not given) | -0.97% |
| O=C(C[C@H]1C(=O)N(c2ccc(F)c(F)c2)C[C@@H]1Cc1ccccc1)Nc1ccccc1 | 9.92% |
| COCCNC(=O)C(c1ccc(O)cc1)N(C(=O)CCC(=O)Nc1nccs1)c1ccc(C)cc1 (stereo not given) | -0.24% |
| CCn1c(/C=C/Nc2ccccc2)[n+](CC)c2ccc(C(=O)OCC(F)(F)F)cc21 | -12.7% |
| O=C(NCc1cccnc1)c1cc(C2CCCCN2C(=O)CCc2ccccc2)on1 (stereo not given) | 1.6% |
| C=CCN(c1ccc(Cl)cc1)S(=O)(=O)c1cccc(C(=O)OCC(=O)N(C)C)c1 | -16% |
| COC(=O)C[C@@H]1CC[C@@H]2[C@H](COc3ccc(NC(=O)c4cccc(F)c4)cc3C(=O)N2C)O1 | 2.78% |

| Compound | inhibition |
| --- | --- |
| CC(C)Cn1cnc2c1c(=O)n(CC(O)c1ccccc1)c(=O)n2CC(C)C (stereo not given) | -3.57% |
| CC(C)Oc1ccc(CC(=O)NNC(=S)Nc2ccc(Br)cc2)cc1 | -6.23% |
| CCOC(=O)Nc1ccc(NC(=O)OCC)cc1 | 4.88% |
| N#Cc1c(NC(=O)C2CCCO2)sc2c1CCCCC2 (stereo not given) | -7.76% |
| CCc1ccc(-c2nc(SCC(=O)NC3CCCC3)n[nH]2)cc1 | -2.19% |
| CS(=O)(=O)N(Cc1ccc(Cl)cc1)c1ccc(C(=O)NCCSCc2ccco2)cc1 | 1.86% |
| CCOc1ccc(OCC)c(NC(=O)CSc2nnc(Cn3cnc4ccccc43)n2C)c1 | 2.61% |
| C=CCOc1ccc(Cl)cc1CNCCCN1CCOCC1 | 1.5% |
| O=C(C1CCCO1)N1CCN(C(=S)Nc2cccc(Cl)c2)CC1 (stereo not given) | -2.93% |
| COc1ccc([N+](=O)[O-])cc1N(CC(O)Cn1nnc2ccccc21)S(=O)(=O)c1ccc(C)cc1 (stereo not given) | 3.85% |
| O=c1ccc2c(-c3ccccc3S(=O)(=O)O)c3ccc(O)c(O)c3oc-2c1O | 21% (active) |
| O=C(c1ccc2c(c1)OCO2)N1CCNc2ccccc2C1 | -2.69% |
| O=S1(=O)c2ccc(Br)cc2OC[C@H](Cc2ccccc2)N1Cc1cn(Cc2ccccc2)nn1 | 6.58% |
| Cc1c(C#N)c2ncn(CC#N)c(=O)c2n1-c1ccccc1 | -2.4% |
| COc1ccccc1C(=O)Nc1cccc(C(=O)N2CCOCC2)c1 | -1.43% |
| Cc1ccc(C(=O)N2CCN(C(=O)N3CCOCC3)CC2)cc1 | -1.36% |
| CCOc1ccccc1C1CC(c2cccc(NS(C)(=O)=O)c2)=NN1C(=O)c1ccccc1 (stereo not given) | -3.53% |
| O=S(=O)(Nc1ccc(Oc2ncccn2)c(Cl)c1)c1ccc(F)cc1 | -3.4% |
| COCc1cc(C(C)=O)ccc1OC | 0.95% |
| COc1ccc(NC(=O)c2ccc(OC)cc2)cc1 | -4.41% |
| O=c1c([N+](=O)[O-])cc(C(F)(F)F)cn1Cc1cccc(Cl)c1 | 4.27% |
| COc1ccc(-c2ccc(CN3C(CC(C)C)C(=O)N(Cc4cn(CC5CCCCC5)nn4)CCS3(=O)=O)cc2)cc1 (stereo not given) | -1.28% |
| CN(C)S(=O)(=O)c1cccc(NC(=O)COC(=O)C2(c3ccccc3F)CCCC2)c1 | 0.6% |

| Compound | inhibition |
| --- | --- |
| Cc1nc2ccc(NC(=O)c3cccc(S(=O)(=O)N4CCOCC4)c3)cc2s1 | -9.8% |
| O=C(COc1ccc(Cl)cc1)N1CCN(c2cccc(C(F)(F)F)c2)CC1 | -5.48% |
| Cc1ccc(NC(=S)N(Cc2ccco2)C(C)c2cccs2)cc1 (stereo not given) | -0.01% |
| NC1=CC(=O)C(=O)c2cccnc21 | -2.06% |
| COCCCN(C(=S)Nc1c(C)cc(C)cc1C)C(C)c1ccncc1 (stereo not given) | 3.06% |
| CCOC(=O)[C@]12CCCC=C1N(CCCOC)C(=O)[C@@H]2CC(=O)N1CCOCC1 | -1.19% |
| O=C1CS(=O)CN1c1ccc(Oc2ccccc2)cc1 (stereo not given) | 0.56% |
| Nn1cnnc1N/N=C/c1cc([N+](=O)[O-])c(Cl)cc1Cl | -0.09% |
| CC1Oc2ccccc2N(Cc2cccnc2)C1=O (stereo not given) | -1.95% |
| Cc1ccc(C(=O)Nc2ccc(C)c(S(=O)(=O)N(C)C)c2)s1 | -7.5% |
| CC(C)C(NC(=O)C1CCC(C(C)(C)C)CC1)C(=O)NCCCN1CCCCC1 (stereo not given) | 0.28% |
| C=CCn1c(SCn2nnc3ccccc3c2=O)nnc1-c1ccc(Cl)cc1 | -0.45% |
| Clc1ccc(C2[C@H]3CN(CC4CCCCC4)[C@H](c4ccccc4)C34CC2(c2cccnc2)C4)cn1 (stereo not given in full) | -4.05% |
| Cc1ccc(N2CC(C(=O)NCCS(=O)(=O)N3CCN(c4ccccc4)CC3)CC2=O)cc1 (stereo not given) | 3.26% |
| CCCCc1nc2ccccc2c(NC(=O)CN2CCN(C)CC2)c1CCC | -2.31% |
| COC(=O)CN1C(=O)C(O)=C(C(C)=O)C1c1ccc([N+](=O)[O-])cc1 (stereo not given) | 2.66% |
| CCC[C@H]1CCCC/C=C\CCCC(=O)OCCN1C(=O)OC(C)(C)C | 7.62% |
| Cc1ccc(C23CC4CC(CC(C(=O)NCC(=O)O)(C4)C2)C3)cc1 | 4.19% |
| O=C1/C(=C\c2ccsc2)NC(=S)N1c1ccccc1 | -5.74% |
| O=C(CSc1ncn[nH]1)N/N=C/c1ccc(F)cc1 | 1.52% |
| Cc1ccc(C)c(N2CCN(S(=O)(=O)c3c(C)[nH]c(C)c3C(=O)N3CCCC3)CC2)c1 | -5.1% |
